Hits are enriched below; roughly 4.6% of the tested compounds scored in any of these assays.
tim10-1 inh: inhibits growth of tim10-1 mutant yeast. S. cerevisiae tim10-1 ts strain growth, BacTiter-Glo, 24 h. inhibition, % at 20 µM. hit rate 2.2% among 330,000. AID 463190;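 active = inhibition of at least 40%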;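 also: mutant grown at 25 °C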
tim23-1 inh: tim23-1 yeast growth inhibition; S. cerevisiae tim23-1 growth, BacTiter-Glo luminescence, 24 h; inhibition, % at 20 µM; hit rate 1.3% among 330,000; AID 463212;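 active = growth inhibition of the mutant yeast at or above 50%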;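 also: temperature-sensitive mutant grown at 25 °C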
NALP3 yeast inh: blocks the NALP3 inflammasome reconstituted in yeast; Yeast reconstituted NLRP3/ASC/caspase-1, beta-gal luminescence, 24 h; hit rate 0.39% among 330,000; inhibition, % at 10 µM; AID 2825;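 active = inhibition of 50% or more; inactive = inhibition below 50%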
TIM10 inh: TIM10 yeast growth inhibition | S. cerevisiae TIM10 strain growth, BacTiter-Glo luminescence, 24 h | inhibition, % at 10 µM | hit rate 1.4% among 330,000 | AID 463195;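 active = inhibition of 40% or more at the single tested concentration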;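 also: wild-type TIM10 isogenic control strain grown at permissive 25 °C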
SKKanGAS inh: SKKanGAS growth inhibition; S. pyogenes SKKanGAS, kanamycin growth, BacTiter-Glo, 6 h; inhibition, % at 7.5 µM; hit rate 1.3% among 300,000;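 active = mean replicate score, as percent of positive control median, at least 50; inconclusive = mean below 50 but one replicate at or above 50; inactive = mean and every replicate below 50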;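 also: strain carries kanamycin resistance gene driven by streptokinase promoter and grows in 40 µg/ml kanamycin; loss of luminescence reflects streptokinase promoter inhibition or plain growth inhibition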
tim10-1 confirm: confirmation of tim10-1 mutant yeast growth inhibitors. S. cerevisiae tim10-1 ts strain growth, BacTiter-Glo, 24 h. shares compounds with tim10-1 inh. hit rate 56% among 7,400. AID 463213. inhibition, % at 20 µM;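 active = inhibition of yeast growth at or above a set limit in either of two repeat tests at 20 µM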;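 also: tim10-1 mutant grown at permissive 25 °C to find synthetic lethal compounds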
A number is an active result; i = inactive; ? = inconclusive; nt = no result shown.

SMILES	tim10-1 inh	tim23-1 inh	NALP3 yeast inh	TIM10 inh	SKKanGAS inh	tim10-1 confirm
COc1ccccc1N1CCN(C(=O)c2ccc3[nH]c(C)c(C)c3c2)CC1	42	i	i	i	i	i
O=C(c1ccccc1Br)N1CCN(c2ccccc2)CC1	86	i	i	i	i	i
CC(C)c1cc(C(C)C)c(S(=O)(=O)N2CCNCC2)c(C(C)C)c1	i	i	i	i	i	nt
Clc1ccc(-c2nnc(Sc3nc4ccccc4o3)c3ccccc23)cc1	42	i	i	i	i	i
COc1ccccc1OCCNC(=O)Nc1ccc(Br)cc1	40	i	i	i	i	31
O=C1CCCCC1Sc1nnc(Cc2cccs2)n1CCc1ccccc1 (configuration not stated)	45	i	i	i	nt	i
COc1ccc(C2CC(O)(c3ccccc3)Oc3cc(OC)cc(OC)c32)cc1 (configuration not stated)	i	i	i	i	i	nt
COc1cc2oc(=O)ccc2cc1-c1c(OC)ccc2ccc(=O)oc12	i	i	i	i	nt	nt
Cc1ccc(NC(=S)NNC(=O)CSc2nnc(-c3ccc(Cl)cc3)n2C2CCCCC2)cc1	42	i	i	i	i	35
COc1ccccc1/C=C\C(=O)NCC(=O)N/N=C/c1cccc(OC)c1O	51	i	i	i	i	i
CCc1cccc(NC(=O)CCc2c(C)nn(-c3ccc(N4CCOCC4)nn3)c2C)c1	i	i	i	i	i	nt
Nc1nc(Nc2ccccc2)nc2ccccc12	42	i	i	i	i	38
COc1ccc(OC)c(S(=O)(=O)n2nnc3cc(Cl)ccc32)c1	i	i	i	i	i	nt
O=C(c1ccco1)N1CCCC(c2nc3c(nnn3Cc3cccc(Cl)c3)c(=O)[nH]2)C1 (configuration not stated)	53	i	i	i	i	i
C=CCn1c(=O)c2ccccc2n2c(SCC(N)=O)nnc12	i	i	i	i	i	nt
Cc1cc(=O)[nH]c(N=N/C(=N/Nc2ccc(O)cc2)c2ccccc2)n1	50	i	i	i	i	38
Cn1nc(C(F)(F)F)c(C(=O)Nc2ccc(F)cc2F)c1Sc1cccc(Cl)c1	44	i	i	i	i	34
COc1ccccc1CCN1CCCC(CN(C)Cc2ccc(OCCO)cc2)C1 (configuration not stated)	i	i	i	i	i	nt
Cc1nc2cc(Cl)ccc2n1-c1ccccc1	47.3	i	i	i	i	i
O=C(Cn1cncn1)N/N=C/c1cc([N+](=O)[O-])ccc1O	i	i	i	i	i	nt
Cc1ccc(N2C(=O)c3ccccc3C2C(=O)c2ccc(C)c(C)c2O)cc1 (configuration not stated)	i	i	i	i	i	nt
CCOC(=O)N1CCN(Cc2cc(Cl)c3cccnc3c2O)CC1	47	i	i	i	66	i
Cc1cccc(NC(=O)c2ccc([N+](=O)[O-])cc2Cl)n1	i	i	i	i	i	nt
C/C(=N/NC(=O)Cc1ccccc1)c1ccc(C)s1	i	i	i	i	i	nt
CCOC(=O)CSc1nc2sc(C)c(C)c2c(=O)[nH]1	i	i	i	i	i	nt
SMILES	tim10-1 inh	tim23-1 inh	NALP3 yeast inh	TIM10 inh	SKKanGAS inh	tim10-1 confirm
S=C(Nc1cccnc1)NC1CCCCCCC1	50	i	i	i	i	45
O=C(COC(=O)c1ccccc1F)Nc1ccc(S(=O)(=O)N2CCOCC2)cc1	i	i	i	i	nt	nt
CCc1cc2c(=O)nc3n(c2s1)Cc1ccccc1/C3=C(/O)c1ccc(F)cc1	44	i	i	i	i	35
Cc1[nH]c2ccccc2c1C(O)CN1CCN(c2cccc(C(F)(F)F)c2)CC1 (configuration not stated)	55	i	i	i	i	48
CC1CCCC(C)N1C(=O)COC(=O)c1cc(=O)[nH]c2ccccc12 (configuration not stated)	i	i	i	i	nt	nt
N#CC1(Nc2cccc(Br)c2)C(=O)Nc2ccccc21 (configuration not stated)	42	i	i	i	i	38
O=C(Nn1c(COc2ccccc2)nc2ccccc2c1=O)C(Cl)(Cl)Cl	40	i	i	i	i	32
CCn1c(O)c(C(C#N)=C2N=c3ccccc3=N2)c2ccccc21	i	i	i	i	i	nt
Nc1c(C(=O)NCc2ccccc2)c2nc3ccccc3nc2n1CCCN1CCOCC1	i	i	i	i	i	nt
CC1(C)Cc2c(C#N)c(N3CCN(C(=O)c4ccccc4)CC3)nc(-c3ccco3)c2CS1	43.8	i	i	i	nt	32.8
CC1=C(/C=C/C(C)=C/C=C/C(C)=C/CO)C(C)(C)CCC1	44	i	i	i	i	i
CCOc1ccccc1C=Nc1ccccc1C(=O)Nc1ccccc1	46	i	i	i	i	i
O=C(CNc1ccc2ccccc2c1)N/N=C/c1ccc([N+](=O)[O-])o1	47	i	i	i	83	41
COC(=O)C[C@H]1c2ccccc2S(=O)(=O)N1c1cccc(OC)c1	i	i	i	i	i	nt
O=c1[nH]c(N/N=C\c2ccc3c(c2)OCO3)nc2ccccc12	40.1	i	i	i	i	i
c1ccc(CNc2nc(NCc3ccccc3)c3ccccc3n2)cc1	62	i	i	i	i	i
Cc1ccc(NC(=S)NNC(=O)CSc2nc3ccccc3c(=O)n2-c2ccc(C)cc2)cc1	57	i	i	i	i	34
CCSc1ncnc2sc3c(c12)CCC3	i	i	i	i	i	nt
Cc1cc(Nc2ccccc2)c2c([N+](=O)[O-])c(C)cc(C)c2n1	41	i	i	i	i	i
O=S(=O)(c1cccc2nsnc12)N1CCNCC1	i	i	i	i	i	nt
COc1ccc2cc(CN(Cc3ccco3)C(c3nnnn3C3CCCCC3)C(C)C)c(=O)[nH]c2c1 (configuration not stated)	i	i	i	i	i	nt
CCCc1ccc2oc(C(=O)N(Cc3nccn3C)C(C)C)c(C)c2c1	43	i	i	i	i	i
Cc1ccc(-n2c(CNc3ccc(C)c(Cl)c3)n[nH]c2=S)cc1	41	i	i	i	i	i
COc1ccc(OC)c(COC(=O)c2cccc(S(=O)(=O)N3CCCCC3)c2)c1	i	i	i	i	nt	nt
CCn1c2ccccc2c2nc3ccccc3nc21	43.3	i	i	i	i	35.3
SMILES	tim10-1 inh	tim23-1 inh	NALP3 yeast inh	TIM10 inh	SKKanGAS inh	tim10-1 confirm
CCOC(=O)c1ccc(N2C(=O)C3C(C2=O)C(C(=O)c2ccc(Cl)cc2)N2CCCC32)cc1 (configuration not stated)	42	i	i	i	i	29
COc1cccc(CNC(=O)C2CSC3(C)CCC(=O)N23)c1 (configuration not stated)	i	i	i	i	i	nt
COc1ccccc1C(=O)Nc1ccccc1N1CCN(C(=O)c2ccc(Cl)cc2)CC1	47	i	i	i	i	i
COc1ccc(NC(=O)CCCc2ccccc2)c(OC)c1	i	i	i	i	i	nt
O=C(CN1c2ccccc2S(=O)(=O)c2ccccc21)Nc1ccccc1F	i	i	i	i	i	nt
CC(C)CC(NC(=O)C(NC(=O)C1CCC(=O)N1C(=O)OCc1ccccc1)C(C)C)C(=O)N1CCCC1C(N)=O (configuration not stated)	i	i	i	i	i	nt
Cc1ccccc1NC(=S)NCCSc1ccc(Cl)cc1	47	i	i	i	i	i
